Source: PubChem BioAssay (NCI)
Compounds without any hit were thinned out: in the full panel of roughly 83,000, 20% have a hit.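 Interpretation: 100, growth as untreated; towards 0, rising growth inhibition; 0, no net growth; 0 to -100, cell death. Compounds scoring below 10 were considered active.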 A number with no mark means an inactive call. Active and inactive are the calls of the source.

Tested on: HL-60(TB) leukemia
Experiment: NCI-60 one-dose screen, 48 h (100 = growth as untreated, 0 = no growth, -100 = all killed)
Conditions: 10 µM unless noted

With `COc1cc2c(c(OC)c1OC)-c1ccc(N)c(=O)cc1[C@@H](NC(C)=O)CC2` the growth was 3.69% (active).
In the case of `CC(=O)OCCC/C(=C\c1ccc2ccccc2c1)[N+](=O)[O-]`, the growth is reported as -61% (active).
In the case of `CCN1C(=O)N(c2ccccc2)C2NC(=S)N(/N=C/C=C/c3ccccc3OC)C21` (stereo unspecified), the growth is reported as -44.9% (active).
In the case of `Cn1ccnc1C(=O)/C=C/c1ccc(C(=O)Nc2ccc(S(F)(F)(F)(F)F)cc2)cc1`, the growth is reported as -30.1% (active).
For `O=C(Nc1ccc(-n2cc(-c3ccncc3)c(-c3ccc(Cl)c(O)c3)n2)cc1)c1ccc(Cl)c(Cl)c1`, the growth was -27% (active).
With `Cn1ccnc1C(=O)/C=C/c1ccc(C(=O)Nc2ccc(F)cc2)cc1` the growth was -6.9% (active).
In the case of `C=C1C(=O)O[C@H]2[C@H]1CC/C(COC(=O)/C=C\C(=O)NCc1ccc(Cn3c(=O)sn(CCCI)c3=O)cc1)=C\CC[C@@]1(C)O[C@@H]21`, the growth is reported as -36.6% (active).

Compared with `CN=C(NC)N/N=C(C)\C=N\NC(=NC)NC`, `CCOC(=O)C1=C(C)NC(C)=C(C(=O)OCC)C1(C)C` is lower in growth: 99% for the first, 69.3% for the second.

Going from `COC(=O)CC[C@@H]1O[C@@H](c2ccc(F)cc2)[C@@H](O)[C@H]1O` to `CCOC(=O)/C(C#N)=C/c1cccc(C)c1`, the growth falls from 113% to 86.4%.

Compared with `CC(=O)Nc1ccc(S(=O)(=O)N2C(=O)CCC2C(=O)Nc2ccc(Br)cc2)cc1` (stereo unspecified), `NS(=O)(=O)c1ccc(NC(=O)/C(=C\c2ccc(Cl)cc2Cl)NC(=O)c2ccccc2)cc1` is higher in growth: 15.5% for the first, 84.8% for the second.

Going from `Clc1cc(Cl)cc(N2N=C(c3cccc(Nc4ccncc4)c3)CC2c2ccc(Br)cc2)c1` (stereo unspecified) to `O=C(O)c1cn(C2CC2)c2cc(N3CCN(C(=O)CSc4nnc(-c5ccc(Cl)cc5)n4-c4ccccc4)CC3)c(F)cc2c1=O`, the growth rises from 17.3% to 91.1%.

Compared with `O=CNc1ccc2c(c1)Cc1cccc(NC=O)c1-2`, `O=C1/C(=C/c2ccc([N+](=O)[O-])cc2)COc2ccc(O)cc21` is lower in growth: 70.6% for the first, 50.9% for the second.

Going from `COc1ccc(N/C=C/C2=[N+](C)c3ccccc3C2(C)C)c(OC)c1` to `COc1ccc(-c2[nH]nc(N)c2-c2cc(OC)c3c(c2)OCO3)cc1`, the growth falls from 99.3% to 20.5%.

Going from `CCCCCN1CCN(C(CC(=O)c2ccccc2)C(=O)c2ccccc2)CC1` (stereo unspecified) to `CC12OC(CC(O)C1O)n1c3ccccc3c3c4c(c5c6ccccc6n2c5c31)C(=O)N(CCN1CCCC1)C4=O` (stereo unspecified), the growth falls from 60.4% to 18.3%.

Going from `Cc1ccc(/C=C2/C(=O)N(C)c3ccc(S(=O)(=O)Nc4ccc(C(C)(C)C)cc4)cc32)s1` to `COc1ccc(/C=C/c2nc(Nc3ccc(S(=O)(=O)NC(C)=O)cc3)c3ccccc3n2)cc1`, the growth falls from 97% to 85.7%.

Compared with `CC(C)(C#N)N1CCN(c2ccccc2Cl)CC1`, `Cc1c(C(C)(C)O)cn2ncnc(Oc3ccc(NC(=O)Nc4ccc(Cl)c(C(F)(F)F)c4)c(F)c3)c12` is lower in growth: 103% for the first, 63.1% for the second.

`O=C(/C=C/C12c3ccccc3C(c3ccccc31)C1C(=O)N(c3ccccc3)C(=O)C12)c1ccccc1` (stereo unspecified) gave a growth of 10.5%.
